DT40 TDP1 no CPT = qHTS for Inhibitors of human tyrosyl-DNA phosphodiesterase 1 (TDP1): qHTS in cells in absence of CPT; DT40 Tdp1-/- hTDP1 cells, no CPT, ATP luminescence, 48 h; Potency, µM (highest dose often 46.2 µM), for the others: at the top dose activity change, negative = growth inhibition, hits mostly inhibitors; 420,000 tested, 15% active; AID 686978, 2013; further: nearly all actives have a fitted effect of over 55% in size
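Camptothecin absent (DMSO only). Human TDP1-complemented DT40 knockout cells, 400 cells/well, 37 °C for minimum 48 hr; ATP measured via CellTiter-Glo, 30 min dark incubation, luminescence.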
TDP1 cell CPT = DT40-hTDP1 cell growth loss with CPT | chicken DT40 Tdp1-/-;hTDP1 cells + 20 nM CPT, ATP luminescence, 48 h | Potency, µM (series often up to 46.2 µM), without a hit: at the top dose activity change, negative = growth inhibition, usual class: inhibitors | 420,000 tested, 12% active | AID 686979; further: nearly all actives have a fitted effect of over 55% in size
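Chicken DT40 Tdp1-/- cells stably complemented with human TDP1 were seeded at 400 cells/well in medium containing 20 nM camptothecin, exposed to pin-transferred compounds, and grown at 37 °C for at least 48 hr. Viability was read as ATP luminescence.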
HT1080NT lethal = kills 2HG-producing HT-1080-NT fibrosarcoma cells. AID 686970. Potency, µM (highest dose often 46.1 µM), for the others: top-dose activity, negative = less viability, usual class: cytotoxic. HT-1080-NT fibrosarcoma viability, CellTiter-Glo ATP luminescence, 48 h. 360,000 tested, 1.6% active;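 further: NT is the 2HG producing partner of a matched IDH1 knockdown line; 0% = DMSO-treated cells and -100% = media-only wells without cells; nearly all actives have a fitted effect of over 55% in size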
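Compounds were tested in concentration-response format on HT-1080-NT cells for 48 hours at 37 degrees C. Cell viability came from CellTiter-Glo luminescence; curves were classified by r2, response magnitude and activity.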
KB-3-1 cytotox = kills parental KB-3-1 adenocarcinoma cells; KB-3-1 viability, CellTiter-Glo ATP luminescence, 72 h; Potency, µM (doses to about 46.1 µM), actives largely listed as cytotoxic; 400,000 tested, 1.4% active; further: nearly all actives have a fitted effect of over 60% in size
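Using CellTiter-Glo luminescence, growth of non-resistant KB-3-1 adenocarcinoma cells is assessed 72 h after pin-tool compound addition at 37 °C. Normalized responses across the concentration series yield fitted curves.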
KB-V1 MDR tox = KB-V1 MDR subline cytotoxicity; KB-V1 MDR cells viability, CellTiter-Glo, 72 h; 400,000 tested, 3.4% active; Potency, µM (highest dose often 46.1 µM), most hits filed as cytotoxic; AID 1347076; further: nearly all actives have a fitted effect of over 60% in size
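KB-V1 MDR subline cells in DMEM (phenol-red free, 10% FBS) exposed to compounds in qHTS concentration series for 72 h at 37 degrees C. Viability read by CellTiter-Glo luminescence; concentration-effect curves fitted after normalization and correction.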
HT1080 IDH1KD tx = kills HT-1080 cells with IDH1 knockdown | 360,000 tested, 2% active | Potency, µM (titrated, usually from 46.1 µM), for inactives: at the top dose activity, negative = toxicity, hits mostly cytotoxic | HT-1080 IDH1 knockdown viability, ATP luminescence, 48 h;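 further: 0% = DMSO wells and -100% = cell-free medium wells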
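Luminescent ATP read-out (CellTiter-Glo, 10 min at room temperature) after 48 h compound exposure at 37 °C gave viability of IDH1-knockdown HT-1080 cells. Activity was normalised to DMSO and cell-free wells, then fitted as concentration-response curves.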
* marks the source's active call; other numbers are inactive results; i = inactive; u = inconclusive; x = not tested or not shown; [ ] = another dose, or the depositor's remark. In the library only some 19% were active in any assay of this set; here they are far more common. The call rests on the fitted dose curve; in most records, active means well fitted curve in the direction sought with a large enough effect; inconclusive means small, poorly fitted or top-dose-only effect, or another doubt; inactive means no such curve, though single readings can be large; an effect the other way counts as inactive or inconclusive. Unless noted, on the % scale 0 is the no-effect control and ±100 the full control effect; potency means the concentration at half of the fitted maximal effect.

SMILES | DT40 TDP1 no CPT | TDP1 cell CPT | HT1080NT lethal | KB-3-1 cytotox | KB-V1 MDR tox | HT1080 IDH1KD tx
COc1ccc(/C=C2\C(=O)NC(=S)N2C(=O)c2ccc(F)cc2)cc1 | 18µM* | 23µM* | -11% | i | i | 9%
CCn1c2ccccc2c2nnc(SCN3C(=O)c4ccccc4C3=O)nc21 | -9% | 9% | 1% | u | 8.2µM* | 1%
Cc1cc(C)cc(-n2c(C)cc(C(=O)C(=O)Nc3nnc(C)s3)c2C)c1 | -7% | -23% | x | i | i | x
C[n+]1ccc(/C=C/c2ccc(C=S)cc2)c2ccccc21 | 3.2µM* | 4µM* | x | u | i | x
CNC(=S)N(Cc1ccc2c(c1)OCO2)C1CC(=O)N(c2ccc(F)cc2)C1=O (stereo not drawn) | 21µM* | u | -24% | u | 16µM* | -11%
CC1=C(c2ccc(C)cc2)S(=O)(=O)NC1=NCc1cccc(F)c1 | u | -21% | x | x | x | x
Cc1ccccc1C(=O)Nc1ccc2nc3n(c(=O)c2c1)CCCC3 | -18% | -14% | 1% | i | i | 9%
N#Cc1ccc(OCC(=O)Nc2ccc(N3CCCC3)cc2)cc1 | 12µM* | u | 0% | i | i | 0%
Cc1cc(C)cc(C(=O)NCCc2sc(-c3ccc(F)cc3)nc2C)c1 | 21µM* | 13µM* | x | i | u | x
CCOc1cc(/C=N/NC(N)=O)ccc1OCC(=O)Nc1ccc(C)c(C)c1 | 23µM* | 21µM* | -2% | i | i | -4%
O=C(O)c1ccc(-c2nc(-c3ccccc3)c(-c3cccs3)[nH]2)cc1 | 11% | 15% | 10% | i | i | 10%
COc1ccc(-n2c(=O)c3ccc(C(=O)NCc4ccc(C)cc4)cc3n(CC(=O)Nc3ccc(F)cc3)c2=O)cc1 | 4% | -6% | x | i | i | x
COc1ccccc1C#CC1=CC(=O)CC(C)(C)C1 | 9.2µM* | 16µM* | -8% | i | u | -7%
CCOc1ccc(C=NNC(=O)c2cccc3ccccc23)cc1OCC | 18µM* | u | -1% | i | 23µM* | 15%
COc1cccc(C(=O)Nc2ccc(NC(=O)c3ccco3)nc2)c1 | u | -14% | 29% | i | i | 24%
O=C(NCc1ccccc1Cl)c1ccccc1CCc1ccccc1 | 16µM* | u | -9% | i | i | -10%
CCOC(=O)c1[nH]c2c(c1Cc1ccccc1OC)C(=O)CC(c1ccc(OCC)cc1)C2 (stereo not drawn) | 9.2µM* | 8.2µM* | x | i | i | x
Cc1ccc(-n2cnc3cc(C(=O)NC4CCCCCC4)ccc32)cc1Cl | u | u | x | i | i | x
CC(C)c1ccc(CN2CCC(n3nccc3NC(=O)C3CCCC3)CC2)cc1 | u | u | -28% | i | 5.2µM* | -20%
O=C(CSC1=NCCS1)NC(c1ccccc1)c1ccccc1 | 16µM* | u | u | i | i | u
Cn1cc(-c2csc(C(O)c3ccccc3)n2)cn1 (stereo not drawn) | u | -23% | 23% | i | i | 3%
CCOc1cccc(C=Nc2cc(C)cc(C)c2O)c1O | u | 15µM* | -9% | i | i | -4%
Cc1cc(C)n2nc(-c3ccc(F)cc3)nc2n1 | -11% | -17% | 8% | i | i | -6%
COc1ccc2c(c1)c1c(c(=O)n(Cc3ccccc3)c(=O)n1Cc1ccccc1)n2C | -1% | -17% | x | i | i | x
Cn1c(Cn2cnc3ccccc32)nc2ccccc21 | -29% | -18% | -15% | i | i | u
SMILES | DT40 TDP1 no CPT | TDP1 cell CPT | HT1080NT lethal | KB-3-1 cytotox | KB-V1 MDR tox | HT1080 IDH1KD tx
Oc1ccc(NC(=S)N=Nc2c(O)[nH]c3ccccc23)cc1 | u | u | -7% | i | i | -18%
Cc1cccc(OCc2nc(CC(=O)Nc3ccc(C)c(C)c3)cs2)c1 | 18µM* | u | x | i | i | x
CC(C)CN1CC2(CCN(C(=O)c3cccc(F)c3)CC2)C1 | 1% | 4% | x | x | x | x
CCCCN(CC)CCCNC(=O)C1CCN(c2nc3ccc(CC)cc3s2)CC1 | 13µM* | 12µM* | x | x | x | x
COc1cc2c(cc1OC)C(c1ccc3c(c1)OCO3)C1=C(CC(C)(C)CC1=O)N2 (stereo not drawn) | u | u | 3% | i | 0.73µM* | -1%
Cc1oc(-c2cc(F)ccc2F)nc1CN1CCC(C(=O)N2CCOCC2)CC1 | 16% | 13% | -1% | x | x | 2%
Cc1ccccc1NC(=O)Nc1nc(C(N)c2ccccc2)cs1 (stereo not drawn) | u | u | u | i | i | u
CC(=O)c1ccc(N2CCN(C(=O)COc3ccccc3F)CC2)c(F)c1 | 23µM* | u | 10% | i | i | 7%
O=C(Nc1cccnc1)Nc1cccc(F)c1 | 13µM* | -28% | 17% | i | i | 22%
COc1cc(/C=N/NC(=O)c2ccc(NC(=O)C3CCCCC3)cc2)ccc1O | -11% | 3% | u | i | i | 12µM*
CC(=O)NC(=O)c1ccc(-c2ccc(Cl)cc2)o1 | -18% | -12% | 24% | u | 8.2µM* | 20%
CCc1ccc(-n2nc(CO)c(C(=O)NCCOC)n2)cc1 | -20% | -16% | x | x | x | x
CCN(CC)S(=O)(=O)c1cc(NC(=O)c2ccccc2OCc2c(C)noc2C)ccc1C | 16µM* | 16µM* | -7% | i | 7.3µM* | -10%
CSc1nnc(C)c(/C=C/NOCc2ccc(Cl)cc2)n1 | -24% | -11% | -6% | i | i | 10%
C=CC1=CCN(S(=O)C(C)(C)C)[C@@H]1CCO (stereo partly drawn) | -14% | -16% | 11% | i | i | 11%

Bioassay records (PubChem)
